From PubChem BioAssay (EPA / NIEHS)
Inconclusive results are not listed. The source made the active and inactive calls. The calls were made as follows: active = hit-call score of the fitted dose curve at least 0.9, where 1 is the maximum; inconclusive = response in the unintended direction; inactive = score below 0.9.

Legend:
[1] = target: Cellular tumor antigen p53 (Homo sapiens) (UniProt P04637); test: TOX21_p53_BLA_p2_ratio: Tox21 HCT-116 p53 Agonism Beta-lactamase Assay, Ratio, Phase 2 (AID 2283592)
Cellular tumor antigen p53 (Homo sapiens), sequence (P04637 whole entry, looked up): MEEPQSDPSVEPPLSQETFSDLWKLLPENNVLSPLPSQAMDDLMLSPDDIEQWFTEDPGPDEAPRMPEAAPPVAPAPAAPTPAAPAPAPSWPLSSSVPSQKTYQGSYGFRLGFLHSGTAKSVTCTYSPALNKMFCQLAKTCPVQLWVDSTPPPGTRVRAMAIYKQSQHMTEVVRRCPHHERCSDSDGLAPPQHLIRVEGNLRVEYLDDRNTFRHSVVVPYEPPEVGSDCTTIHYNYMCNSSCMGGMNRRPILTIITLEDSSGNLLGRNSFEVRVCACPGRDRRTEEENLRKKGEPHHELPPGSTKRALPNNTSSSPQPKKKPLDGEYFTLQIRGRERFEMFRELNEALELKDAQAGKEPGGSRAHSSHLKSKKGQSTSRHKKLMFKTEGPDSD
In short: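 HCT-116 cells with p53-responsive beta-lactamase reporter, 4000 cells/well, preincubated 5 h, then compound in DMSO (217-fold dilution) for 16 h at 37C. CCF4-AM substrate 2 h at room temperature; 460/530 nm emission ratio fitted upward versus DMSO.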

[2] = TOX21_p53_BLA_p4_viability: Viability Assessment in the Tox21 HCT-116 p53 Agonism Beta-lactamase Assay, Phase 4 (AID 2283597);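 also: hits lower the luminescence signal meaning cytotoxicity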
In short: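 HCT-116 p53-bla cells, 4000/well, dosed after 5 h attachment and incubated 16 h at 37 °C, 5% CO2. Viability from CellTiter-Glo ATP luminescence after 30 min at room temperature, taken after the beta-lactamase read; loss of signal indicates cytotoxicity.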

[3] = target: Cellular tumor antigen p53 (Homo sapiens) (UniProt P04637); test: TOX21_p53_BLA_p5_ratio: Tox21 HCT-116 p53 Agonism Beta-lactamase Assay, Ratio, Phase 5 (AID 2283599)
In short: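 HCT-116 cells carrying a p53-inducible beta-lactamase reporter were seeded at 4000 cells/well and dosed after 5 h with compound in DMSO (217-fold dilution). After 16 h at 37C, CCF4-AM substrate was added for 2 h, and the 460/530 nm emission ratio was scored as gain-of-signal versus DMSO.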

[4] = TOX21_p53_BLA_p5_viability: Viability Assessment in the Tox21 HCT-116 p53 Agonism Beta-lactamase Assay, Phase 5 (AID 2283600)
In short: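 HCT-116 p53 beta-lactamase reporter cells, 4000/well, were exposed to compound (pin transfer, 217-fold dilution) for 16 hours at 37C. Cellular ATP was read by CellTiter-Glo luminescence after 30 min at room temperature.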

[5] = target: Cellular tumor antigen p53 (Homo sapiens) (UniProt P04637); test: TOX21_p53_BLA_p4_ratio: Tox21 HCT-116 p53 Agonism Beta-lactamase Assay, Ratio, Phase 4 (AID 2283601)
In short: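 HCT116 cells carrying an inducible beta-lactamase reporter were plated at 4000 cells/well, rested 5 h, then exposed to compounds in DMSO (217-fold dilution) for 16 h at 37C. CCF4-AM substrate was loaded 2 h at room temperature; 460/530 nm emission ratio scored gain-of-signal versus DMSO.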

[6] = target: PGR (gene 5241) (UniProt P06401); test: TOX21_PR_BLA_Followup_Antagonist_ratio: Tox21 HEK293 Progesterone Receptor (PR) Antagonism Beta-lactamase Follow-Up Assay, Ratio (AID 2283934)
PGR (gene 5241), sequence (P06401 whole entry, looked up): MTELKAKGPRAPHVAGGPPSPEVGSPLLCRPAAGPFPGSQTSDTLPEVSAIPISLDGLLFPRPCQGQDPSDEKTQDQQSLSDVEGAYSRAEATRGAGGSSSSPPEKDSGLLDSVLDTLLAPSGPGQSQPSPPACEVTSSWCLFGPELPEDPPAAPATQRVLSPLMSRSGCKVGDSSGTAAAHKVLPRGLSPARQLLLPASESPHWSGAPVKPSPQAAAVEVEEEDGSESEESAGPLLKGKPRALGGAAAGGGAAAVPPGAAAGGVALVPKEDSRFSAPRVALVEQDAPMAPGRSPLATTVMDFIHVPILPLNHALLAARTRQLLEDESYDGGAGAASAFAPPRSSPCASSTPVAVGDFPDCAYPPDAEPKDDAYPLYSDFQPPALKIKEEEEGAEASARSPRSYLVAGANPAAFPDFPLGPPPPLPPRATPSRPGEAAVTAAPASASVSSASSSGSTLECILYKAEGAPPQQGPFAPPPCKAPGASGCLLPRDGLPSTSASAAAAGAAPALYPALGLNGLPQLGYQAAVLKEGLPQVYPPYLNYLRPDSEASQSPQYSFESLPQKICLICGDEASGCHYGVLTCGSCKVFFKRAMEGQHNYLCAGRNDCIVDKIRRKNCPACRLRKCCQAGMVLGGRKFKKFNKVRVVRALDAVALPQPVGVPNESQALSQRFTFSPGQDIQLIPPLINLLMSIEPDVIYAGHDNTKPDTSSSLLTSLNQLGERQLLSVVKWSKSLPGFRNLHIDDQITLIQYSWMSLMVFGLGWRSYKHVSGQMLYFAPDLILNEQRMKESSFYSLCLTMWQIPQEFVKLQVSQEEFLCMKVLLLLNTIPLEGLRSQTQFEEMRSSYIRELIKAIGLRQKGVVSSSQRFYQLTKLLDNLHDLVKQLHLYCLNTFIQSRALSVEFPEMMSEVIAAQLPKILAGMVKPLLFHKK
In short: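 PR-UAS-bla HEK293T cells, 3,000/well in 2% charcoal-stripped FBS, given compound plus 1nM R5020 agonist for 16 hr at 37C. Beta-lactamase FRET substrate 2 hours, ratio cleaved/uncleaved fluorescence; viability by CellTiter-Glo in same wells.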

[7] = TOX21_PR_BLA_Followup_Agonist_viability: Viability Assessment in the Tox21 HEK293 Progesterone Receptor (PR) Agonism Beta-lactamase Follow-Up Assay (AID 2283935);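 also: signal loss means lower viability so actives are cytotoxic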
In short: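 PR-UAS-bla HEK293T cells in 2% charcoal-stripped FBS medium, plated 6 hr before compound addition, exposed 16 hr at 37C. Viability read by CellTiter-Glo ATP luminescence after 30 min at room temperature, in the same wells as the beta-lactamase readout.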

[8] = TOX21_PR_LUC_Followup_Antagonist_viability: Viability Assessment in the Tox21 HEK293 Progesterone Receptor (PR) Antagonism Luciferase Follow-Up Assay (AID 2283940)
In short: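 HEK293-PR-A-luc cells kept in charcoal-stripped FBS medium were plated 5 h before compound addition, then exposed 16 h at 37C; viability read as cellular ATP by luciferase luminescence, loss of signal indicating cytotoxicity.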

[9] = TOX21_PR_LUC_Followup_Agonist_viability: Viability Assessment in the Tox21 HEK293 Progesterone Receptor (PR) Agonism Luciferase Follow-Up Assay (AID 2283941);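 also: loss of signal means cytotoxicity so actives lower viability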
In short: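 HEK293-PR-A-luc cells, kept in 10% charcoal-stripped FBS medium, were treated with compounds for 16 h at 37C. Viability read as cellular ATP by luciferase-coupled luminescence; loss of signal indicates cytotoxicity.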

Measured: outcome

Nc1nc(-c2ccc([N+](=O)[O-])cc2)cs1
inactive: [1] | [2] | [3] | [4] | [5]

CN(CC(=O)N1CCOCC1)Cc1c(Cl)cccc1NC(=O)c1ccccc1
inactive: [1] | [2] | [4]

CCCCCCCCCCCCOCCCN
inactive: [1] | [2] | [5]

Nc1ccc2cc(S(=O)(=O)O)ccc2c1
inactive: [1] | [2] | [3] | [5]

NC(=O)c1cn(Cc2c(F)cccc2F)nn1
inactive: [1] | [2] | [4] | [5]

C#CCN[C@@H]1CCc2ccccc21
inactive: [1] | [2] | [3] | [5]

CCCn1c(=O)[nH]c(=O)c2[nH]cnc21
inactive: [1] | [2] | [3] | [4] | [5]

COc1ccc(C=NNC(=O)c2ccncc2)c(C(=O)O)c1OC
inactive: [1] | [2] | [3] | [5]

CCCCCCCCCCCCCCCCCC(=O)OCCO
inactive: [1] | [2] | [3] | [4] | [5]

CC(=O)NC(=O)c1ccccc1O
inactive: [1] | [2] | [3] | [4] | [5]

CN(C)CC[C@@H](c1ccc(Cl)cc1)c1ccccn1
inactive: [1] | [2] | [3] | [5]

O=C(OC1C[C@@H]2CC3C[C@H](C1)N2CC3=O)c1c[nH]c2ccccc12 (some centres undefined)
inactive: [1] | [2] | [4]

CCCCCCCCCCCCCCCCBr
inactive: [1] | [3]

O=C1NC(=O)[C@H]2[C@@H]1[C@@H]1C=C[C@H]2C1
inactive: [1] | [2] | [4]

C[C@@H]1CC[C@@]2(OC1)O[C@H]1C[C@H]3[C@@H]4CC[C@H]5C[C@@H](O)CC[C@]5(C)[C@H]4CC(=O)[C@]3(C)[C@H]1[C@@H]2C
inactive: [1] | [2] | [3] | [5]

CC(C)(C)NCCO
inactive: [1] | [2] | [4] | [5]

O=C1CC[C@H](C(=O)N2CCCCC2)N1
inactive: [1] | [2] | [3] | [4] | [5]

C=CCCCC
inactive: [1] | [2] | [4] | [5]

CCCCCCCCCCCCCCCCCl
inactive: [1] | [2] | [3] | [5]

Cc1cc(NC(=O)C2=C(O)c3ccccc3S(=O)(=O)N2C)no1
inactive: [1] | [2] | [3] | [4] | [5]

CCN1CCc2nc(N)oc2CC1
inactive: [1] | [2] | [3] | [4] | [5]

CCN(CC)CCOC(=O)C1(c2ccccc2)CCCC1
inactive: [1] | [2] | [3] | [5]

O=CC1CC=CCC1 (centres undefined)
inactive: [1] | [2] | [4] | [5]

COc1cc(S(C)=O)ccc1-c1nc2ncccc2[nH]1 (centres undefined)
inactive: [1] | [2] | [3] | [4] | [5]

c1ccc2nccnc2c1
inactive: [1] | [2] | [4] | [5]

CCc1cccc(C)c1
inactive: [1] | [2] | [3] | [5]

CCc1ccc(CC)cc1
inactive: [1] | [2] | [3] | [4] | [5]

CC(COc1ccccc1)NN (centres undefined)
inactive: [1] | [2] | [5]

O=C(O)CCNC(=O)c1ccc(N=Nc2ccc(O)c(C(=O)O)c2)cc1
inactive: [1] | [2] | [3] | [5]

CC(C)CCC[C@@H](C)[C@H]1CC[C@H]2[C@@H]3CC[C@@H]4C[C@H](O)CC[C@]4(C)[C@H]3CC[C@]12C
inactive: [1] | [2] | [3] | [5]

O=C(O)c1ccc(O)cc1O
inactive: [1] | [2] | [3] | [5]

CC(CO)CO
inactive: [1] | [2] | [5]

CCC(CO)(CO)[N+](=O)[O-]
inactive: [1] | [2] | [4]

Brc1cc2ccccc2c2ccccc12
inactive: [1] | [2] | [3] | [5]

Cl/C(=C\n1cncn1)c1ccc(Cl)cc1Cl
inactive: all assays above

CC(C)=CCC[C@@](C)(O)[C@H]1CC=C(C)CC1
inactive: [1] | [3]

C=CCCCCCCCC
inactive: [1] | [4] | [5]

CC(C)(C)NCC(O)COc1cccc2c1C[C@H](O)[C@H](O)C2 (some centres undefined)
inactive: [1] | [3] | [4] | [5]

COc1ccc2cc([C@H](C)CO)ccc2c1
inactive: [1] | [3] | [4] | [5]

Cc1ccc2cccnc2c1
inactive: [1] | [3] | [4] | [5]

COC(=O)NCCC[Si](OC)(OC)OC
inactive: [1] | [4]
